# LASV entry inh: qHTS for Inhibitors of binding or entry into cells for Lassa Virus; Potency, µM (top dose mostly 37.9 µM), hits mostly inhibitors; AID 540256, 2011; Lassa virus pseudotype entry inhibition, cell reporter; actives 1.2% (n = 300,000); calls by dose curve; tested in HEK293 cells; further: nearly all actives have a fitted effect of over 50% in size
# Pf growth 96h: Primary qHTS for delayed death inhibitors of the malarial parasite plastid, 96 hour incubation; P. falciparum luciferase reporter growth, 96 h; actives 6.9% (n = 320,000); Potency, µM (doses to about 28.7 µM), hits mostly inhibitors
#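 Compounds incubated with erythrocytes infected by luciferase-expressing P. falciparum (2% hematocrit, 0.05% parasitemia final) for 96 hours, 37 C in 5% CO2. Growth inhibition scored as decreased luciferase luminescence.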
# HCMV antiviral: qHTS Assay for inhibitors of the human cytomegalovirus (HCMV) | HFF cells, HCMV-luciferase reporter, 72 h; stronger effect = lower value | activity change, negative = inhibition, % at 57.5 µM | actives 4.5% (n = 410,000); in the data active means activity change below about -60%; inconclusive means no clear call, values can overlap the other calls; inactive means above about -39%
#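 Screen run at 2 compound doses on HFFs infected with reporter HCMV, MOI 1 PFU/cell. Luciferase activity from cell lysates at 72 h post infection gave inhibition relative to buffer-only and Salinomycin wells.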
# HCV inh: qHTS Assay for Inhibitors of Hepatitis C Virus (HCV) | Huh7.5.1 HCVcc-Cre infection, luciferase reporter, 44 h | actives 3.4% (n = 340,000) | AID 651820, 2012 | Potency, µM (top dose mostly 41.8 µM), most hits filed as inhibitors
#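 Whole-lifecycle infectious HCVcc-Cre system; cells 1,000/well, compound then virus (~0.5 moi) added 4 h after plating, 44 h culture. Luciferase read 15 sec following 15 min substrate incubation, room temp.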
# MARV entry inh: qHTS for inhibitors of binding or entry into cells for Marburg Virus; Marburg virus pseudotyped entry inhibition, cell reporter; AID 540276, 2011; actives 1.8% (n = 300,000); Potency, µM (titrated, usually from 37.8 µM), usual class: inhibitors; calls by dose curve; tested in HEK293 cells
# Pf growth 48h: Primary qHTS for delayed death inhibitors of the malarial parasite plastid, 48 hour incubation; P. falciparum luciferase growth in erythrocytes, 48 h; Potency, µM (doses to about 28.7 µM), most hits filed as inhibitors; actives 5.9% (n = 310,000); AID 504832, 2011
#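 Cell-based growth assay: transgenic P. falciparum expressing firefly luciferase, cultured in red cells within RPMI 1640 containing 0.5% w/v Albumax, 24 mM bicarbonate and gentamycin. A drop in luciferase activity indicates inhibition.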
# Hits are given with their value; . = inactive; ? = inconclusive; / = no result shown; [ ] = remark or other dose. The list is not random: actives were taken first. Their share in the collection is about 14%. Unless noted, the call rests on the fitted dose curve; in most records, active means well fitted inhibition curve with a large enough effect; inconclusive means small, poorly fitted or top-dose-only effect, or another doubt; inactive means no such curve, though single readings can be large or run the other way.
SMILES,LASV entry inh,Pf growth 96h,HCMV antiviral,HCV inh,MARV entry inh,Pf growth 48h
Cc1nnc(-c2ccc(C)c(-c3ccc(C(=O)NCc4ccc(Cl)cc4)cc3)c2)o1,0.63µM,/,/,/,/,/
CCOC(=O)c1c(C)oc2nc(C)nc(NCC3CCN(Cc4cc(C)ccc4C)CC3)c12,?,/,.,/,/,/
COc1ccc(COc2cc(-c3cccc(OC)c3)nc3ccc(NC(=O)c4ccc(C)cc4)cc23)cc1,?,3.3µM,.,?,?,?
CCSc1nc2sc3c(c2c(=O)n1-c1ccccc1C)CCN(C)C3,.,1.5µM,.,?,?,5.2µM
Cc1ccc(S(=O)(=O)N2CCCCC2)cc1NS(=O)(=O)c1ccccc1F,.,/,.,.,?,/
COC(=O)c1nn(-c2nc(-c3ccc(OC)c(OC)c3)cc(C(F)(F)F)n2)cc1[N+](=O)[O-],/,17µM,.,.,/,.
CCOC(=O)N[C@](Nc1sc2c(c1C(N)=O)CCCC2)(C(=O)OCC)C(F)(F)F,/,/,/,/,.,/
CC12CC(c3ccccc3O1)N(C(=O)c1ccco1)C(=S)N2c1ccccc1 (stereo not drawn),?,?,.,.,16.4µM,/
COc1ccc(-c2cc(C(=O)N3CCCCC3)c3ccccc3n2)cc1,.,.,.,.,.,.
COc1ccc(C(CNC(=O)c2ccc(Cl)c(NC(=O)c3cccs3)c2)N2CCCC2)cc1 (stereo not drawn),.,8.28µM,.,?,.,10.4µM
CN(C)c1nc(C=C(C#N)C#N)c(Cl)n1-c1ccc(F)cc1,?,?,-97,?,?,?
COc1ccc(C(=O)C[n+]2cccc3cc(C)ccc32)cc1,?,?,.,.,?,14.7µM
COC(=O)[C@](C)(N)Cc1ccc(O)cc1,/,/,/,/,.,/
COCCNC(=S)N1CCC(c2nc(-c3ccc(F)cc3)no2)CC1,?,?,?,?,.,.
N#Cc1c(Nc2ccccc2)c(C=NCCN2CCOCC2)c[nH]c1=O,.,9.3µM,.,.,.,.
Cc1nc2c(C(=O)NCCc3ccccc3Cl)c[nH]n2c(=O)c1Cl,.,10µM,.,.,.,.
CC(C)CNC(=O)COC(=O)c1cc(S(=O)(=O)N2CCCCC2)ccc1N1CCOCC1,.,?,.,.,.,?
O=C(Nc1ccccc1Cl)C1CCCN(c2ncnc3c2nc2n3CCCCC2)C1 (stereo not drawn),?,6.6µM,?,?,?,?
Cc1nc(Sc2ccc(Cl)cc2)c(C#N)c(C)c1[N+](=O)[O-],.,12µM,-75,.,.,?
CCOc1cccc(CC(=O)NCc2ccc3c(c2)CCN3C(=O)c2cccc(C)c2)c1OCC,11.2µM,/,-67.4,/,?,/
Cc1ccc(NC(=O)c2ccc(Nc3c([N+](=O)[O-])cc([N+](=O)[O-])cc3[N+](=O)[O-])cc2)cc1,?,.,-93.6,10µM,10µM,5.22µM
COc1ccc(CNc2cccc3[nH]c(C(F)(F)F)nc23)cc1,.,.,.,3.2µM,.,1.7µM
O=C(O)CCCCNCc1ccccc1,.,.,.,.,.,/
Cc1cc(C[n+]2cc(Br)ccc2N)c2ncccc2c1,.,13µM,.,?,?,9.3µM
COc1ccc(C2=C(C)C(=O)N(Cc3ccc(C(=O)Nc4cccc(F)c4)cc3)S2(=O)=O)cc1,.,/,.,/,/,/
SMILES,LASV entry inh,Pf growth 96h,HCMV antiviral,HCV inh,MARV entry inh,Pf growth 48h
COc1ccc(-c2nc(CSCC(=O)NC3CC3)c(C)o2)cc1OC,.,.,.,.,.,.
CC1=C(C)CS(=O)N(c2ccc(S(N)(=O)=O)cc2)C1 (stereo not drawn),?,.,.,.,.,.
C[Si](C)(C)O[Si](C)(C)C,/,.,/,/,/,.
CC(=O)Nc1nnc2n1CCS2,.,/,.,/,/,/
CC(C)(C)c1ccc(OCCCNC2CCCC2)cc1,?,.[1.15 µM],.,?,6.3µM,.[1.15 µM]
Nc1cc(Cl)ccc1N1CCCCCC1,.,.[5.75 µM],.,.,.,2.6µM
COc1ccc(NC(=O)Cn2c(=O)n(Cc3ccco3)c(=O)c3oc4ccccc4c32)cc1Cl,.,/,.,/,/,/
COc1cccc(-c2nc(NCC3CCCO3)c3ccccc3n2)c1O (stereo not drawn),?,.,.,?,?,.
O=C(NC1CCOC1=O)c1ccccc1 (stereo not drawn),.,/,.,.,.,/
CN(C1CCCCC1)S(=O)(=O)c1ccc(SCC(=O)C(C)(C)C)nc1,/,/,.,?,/,/
Cc1ccc(CNC(=O)c2sc3nc4n(c(=O)c3c2C)CCCC4)cc1,?,/,.,/,/,/
COC(=O)c1c(NC(=O)c2ccccc2)sc(C(N)=O)c1C,?,.,.,?,.,.
